Results filed as inconclusive are left out. Activity calls are given as the source filed them. Calls follow the shape of the dose curve; as a rule, active = well fitted curve in the direction sought with a large enough effect; inconclusive = small, poorly fitted or top-dose-only effect, or another doubt; inactive = no such curve, though single readings can be large; an effect the other way counts as inactive or inconclusive.
Key:
[1] = qHTS of pediatric cancer cell lines to identify multiple opportunities for drug repurposing: Primary screen for SK-N-MC cells (AID 1347093); also: potency is read from the fitted curve at half-maximal effect;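 as to activity change, negative = cytotoxic: series mostly up to about 46 µM; plate controls were DMSO neutral control for no effect and bortezomib for full effect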
Summary of the method: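 Metabolically active cells were quantified by ATP-dependent luminescence (CellTiter-Glo, 15 min at room temperature) following 48 h treatment. Cells had been plated at 500-1,000 per well and settled for 5 h beforehand.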

[2] = qHTS of pediatric cancer cell lines to identify multiple opportunities for drug repurposing: Primary screen for BT-37 cells (AID 1347094);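 also: series mostly up to about 57 µM; plate controls were DMSO for no effect and bortezomib for full effect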
Summary of the method: (§1)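 Following a 5-hour attachment period, cells at 500-1,000/well received compounds and were cultured for 48 hours. CellTiter-Glo was added and luminescence read to estimate viable, metabolically active cells.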

[3] = qHTS of pediatric cancer cell lines to identify multiple opportunities for drug repurposing: Primary screen for NB-EBc1 cells (AID 1347095);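 also: plate controls were DMSO neutral control for no effect and bortezomib for full effect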
Summary of the method: as §1

[4] = qHTS of pediatric cancer cell lines to identify multiple opportunities for drug repurposing: Primary screen for U-2 OS cells (AID 1347096);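 also: plate controls were DMSO wells for no effect and bortezomib positive control wells for full effect; nearly all actives have a fitted effect of over 50% in size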
Summary of the method: (§2)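 Cells (500-1,000/well) rested 5 h, then received compounds for 48 h; metabolically active cells were measured by CellTiter-Glo luminescence. Final concentrations spanned up to 46 µM (MIPE, 11-point) or 0.59 nM-46 µM (NPC, 8-point) in primary screens, 11-point in follow-ups.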

[5] = qHTS of pediatric cancer cell lines to identify multiple opportunities for drug repurposing: Primary screen for Saos-2 cells (AID 1347097); also: % is scaled to controls: 0 for no effect and ±100 for the full control effect; nearly all actives have a fitted effect of over 40% in size
Summary of the method: as §1

[6] = qHTS of pediatric cancer cell lines to identify multiple opportunities for drug repurposing: Primary screen for SK-N-SH cells (AID 1347098);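 also: DMSO served as neutral control and bortezomib at 2.3 µM as positive control; % is scaled to controls: 0 for no effect and ±100 for the full control effect; nearly all actives have a fitted effect of over 65% in size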
Summary of the method: as §2

[7] = qHTS of pediatric cancer cell lines to identify multiple opportunities for drug repurposing: Primary screen for NB1643 cells (AID 1347099); also: nearly all actives have a fitted effect of over 50% in size; also: potency is read from the fitted curve at half-maximal effect;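 as to activity change, negative = cytotoxic: plate controls were DMSO neutral control for no effect and bortezomib positive control for full effect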
Summary of the method: as §1

[8] = qHTS of pediatric cancer cell lines to identify multiple opportunities for drug repurposing: Primary screen for LAN-5 cells (AID 1347100);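 also: plate controls were DMSO neutral control for no effect and bortezomib positive control for full effect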
Summary of the method: as §2

[9] = qHTS of pediatric cancer cell lines to identify multiple opportunities for drug repurposing: Primary screen for BT-12 cells (AID 1347101);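 also: plate controls were DMSO for no effect and bortezomib positive control for full effect; nearly all actives have a fitted effect of over 25% in size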
Summary of the method: as §2

[10] = qHTS of pediatric cancer cell lines to identify multiple opportunities for drug repurposing: Primary screen for Rh18 cells (AID 1347102); also: % is scaled to controls: 0 for no effect and ±100 for the full control effect; nearly all actives have a fitted effect of over 65% in size
Summary of the method: as §2

CC(C)NNC(=O)c1ccncc1
inactive: Potency [1] | Potency [2] | Potency [3] | Potency [4] | Potency [5] | Potency [6] | Potency [7] | Potency [8] | Potency [9] | Potency [10]

CCc1c(C)[nH]c2c1C(=O)C(CN1CCOCC1)CC2 (stereo not drawn)
inactive: Potency [1] | Potency [2] | Potency [3] | Potency [4] | Potency [5] | Potency [6] | Potency [7] | Potency [8] | Potency [9] | Potency [10]

C=CCc1ccccc1OCC(O)CNC(C)C (stereo not drawn)
inactive: Potency [1] | Potency [2] | Potency [3] | Potency [4] | Potency [5] | Potency [6] | Potency [7] | Potency [8] | Potency [9] | Potency [10]

O=C(O)CCCCCCCC(=O)O
inactive: Potency [1] | Potency [2] | Potency [3] | Potency [4] | Potency [5] | Potency [6] | Potency [7] | Potency [8] | Potency [9] | Potency [10]

CCCCOCCOCCOCc1cc2c(cc1CCC)OCO2
inactive: Potency [1] | Potency [2] | Potency [3] | Potency [4] | Potency [5] | Potency [6] | Potency [7] | Potency [8] | Potency [9] | Potency [10]

c1ccc2c(c1)CCCC2C1=NCCN1 (stereo not drawn)
inactive: Potency [1] | Potency [2] | Potency [3] | Potency [4] | Potency [5] | Potency [6] | Potency [7] | Potency [8] | Potency [9] | Potency [10]

COCCc1ccc(OCC(O)CNC(C)C)cc1 (stereo not drawn)
inactive: Potency [1] | Potency [2] | Potency [3] | Potency [4] | Potency [5] | Potency [6] | Potency [7] | Potency [8] | Potency [9] | Potency [10]

CCn1nc(C(=O)O)c(=O)c2cc3c(cc21)OCO3
inactive: Potency [1] | Potency [2] | Potency [3] | Potency [4] | Potency [5] | Potency [6] | Potency [7] | Potency [8] | Potency [9] | Potency [10]

CN(C)CCN(Cc1cccs1)c1ccccn1
inactive: Potency [1] | Potency [2] | Potency [3] | Potency [4] | Potency [5] | Potency [6] | Potency [7] | Potency [8] | Potency [9] | Potency [10]

COc1ccc(CN(CCN(C)C)c2ccccn2)cc1
inactive: Potency [1] | Potency [2] | Potency [3] | Potency [4] | Potency [5] | Potency [6] | Potency [7] | Potency [8] | Potency [9] | Potency [10]

Nc1c2c(nc3ccccc13)CCCC2O (stereo not drawn)
inactive: Potency [1] | Potency [2] | Potency [3] | Potency [4] | Potency [5] | Potency [6] | Potency [7] | Potency [8] | Potency [9] | Potency [10]

NS(=O)(=O)c1cc2c(cc1Cl)NC(C1CC3C=CC1C3)NS2(=O)=O (stereo not drawn)
inactive: Potency [1] | Potency [2] | Potency [3] | Potency [4] | Potency [5] | Potency [6] | Potency [7] | Potency [8] | Potency [9] | Potency [10]

NC(=O)c1cn(Cc2c(F)cccc2F)nn1
inactive: Potency [1] | Potency [2] | Potency [3] | Potency [4] | Potency [5] | Potency [6] | Potency [7] | Potency [8] | Potency [9] | Potency [10]

CCN(CC)CC(=O)Nc1c(C)cccc1C
inactive: Potency [1] | Potency [2] | Potency [3] | Potency [4] | Potency [5] | Potency [6] | Potency [7] | Potency [8] | Potency [9] | Potency [10]

CCO/C([O-])=N/c1c[n+](N2CCOCC2)no1
inactive: Potency [1] | Potency [2] | Potency [3] | Potency [4] | Potency [5] | Potency [6] | Potency [7] | Potency [8] | Potency [9] | Potency [10]

COc1ccc(CCN(C)CCCC(C#N)(c2cc(OC)c(OC)c(OC)c2)C(C)C)cc1OC (stereo not drawn)
inactive: Potency [1] | Potency [2] | Potency [3] | Potency [4] | Potency [5] | Potency [6] | Potency [7] | Potency [8] | Potency [10]

O=C(O)CN(CCOCCOCCN(CC(=O)O)CC(=O)O)CC(=O)O
inactive: activity change, negative = cytotoxic [1] 0.435% [at 0.597 µM] | activity change, negative = cytotoxic [2] 13% [at 0.745 µM] | activity change, negative = cytotoxic [3] 21.8% [at 0.597 µM] | activity change, negative = cytotoxic [4] 10.9% [at 0.597 µM] | activity change, negative = cytotoxic [5] -2.21% [at 0.597 µM] | activity change, negative = cytotoxic [6] -13% [at 0.741 µM] | activity change, negative = cytotoxic [7] 28.6% [at 0.597 µM] | activity change, negative = cytotoxic [8] 27.7% [at 0.597 µM] | activity change, negative = cytotoxic [9] 8.07% [at 0.745 µM] | activity change, negative = cytotoxic [10] 14.5% [at 0.597 µM]

CN(C)CC[C@@H](c1ccc(Br)cc1)c1ccccn1
inactive: Potency [1] | Potency [2] | Potency [3] | Potency [4] | Potency [5] | Potency [6] | Potency [7] | Potency [8] | Potency [9] | Potency [10]

CN/C(=C\[N+](=O)[O-])NCCSCc1ccc(CN(C)C)o1
inactive: Potency [2] | Potency [3] | Potency [4] | Potency [5] | Potency [6] | Potency [8] | Potency [9] | Potency [10]
active: Potency [1] 0.001 µM | Potency [7] 37.6 µM

CCN1CCC[C@H]1CNC(=O)c1c(O)c(Cl)cc(Cl)c1OC
inactive: Potency [1] | Potency [2] | Potency [3] | Potency [4] | Potency [5] | Potency [6] | Potency [7] | Potency [8] | Potency [10]

O=C1CC2(CCCC2)CC(=O)N1CCCCN1CCN(c2ncccn2)CC1
inactive: Potency [1] | Potency [2] | Potency [3] | Potency [4] | Potency [5] | Potency [6] | Potency [7] | Potency [8] | Potency [9] | Potency [10]

— PubChem BioAssay (NCATS)
